NPR1 activator = GC-A (human) enzyme activation; HEK293 GC-A cells, cGMP TR-FRET, EC30 ANP; 0% at EC30 ANP, 100% saturating ANP; activation, % at 10 µM; 370,000 compounds, 0.14% hits; AID 1671463; in the data active = activation above about 40%
FAS TE block = blocks the thioesterase domain of human fatty acid synthase | P49327 | recombinant FAS-TE, OMFH fluorogenic substrate, fluorescence endpoint | inhibition, % at 15 µM | 360,000 compounds, 0.67% hits | AID 602261;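 active = compounds whose normalised, plate-corrected inhibition of enzyme fluorescence in the single-dose primary screen is 50% or more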;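 note: 0% = DMSO with enzyme and 100% = substrate without enzyme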
NPR2 activator = GC-B (human) receptor activation; 370,000 compounds, 0.11% hits; AID 1920062; P20594; HEK293-GC-B cells, CNP EC30, cGMP TR-FRET; 0% at EC30 CNP, 100% saturating CNP; activation, % at 10 µM;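 active = activation at 10 µM reaching about 35% in either raw or pattern-adjusted values, limit read from the data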
ADAM10 inh = inhibits human ADAM10; 370,000 compounds, 0.62% hits; recombinant ADAM10, EDANS/DABCYL FRET peptide cleavage, 3 h; inhibition, % at 7 µM; AID 720582; O14672;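 active = inhibition above a per-campaign cutoff equal to the mean of compounds falling between control-based bounds plus 3 SD, cut at about 20% in these data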;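 note: 0% = DMSO wells while the 100% control is not disclosed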
Target sequence (O14672 214-748 limits assumed): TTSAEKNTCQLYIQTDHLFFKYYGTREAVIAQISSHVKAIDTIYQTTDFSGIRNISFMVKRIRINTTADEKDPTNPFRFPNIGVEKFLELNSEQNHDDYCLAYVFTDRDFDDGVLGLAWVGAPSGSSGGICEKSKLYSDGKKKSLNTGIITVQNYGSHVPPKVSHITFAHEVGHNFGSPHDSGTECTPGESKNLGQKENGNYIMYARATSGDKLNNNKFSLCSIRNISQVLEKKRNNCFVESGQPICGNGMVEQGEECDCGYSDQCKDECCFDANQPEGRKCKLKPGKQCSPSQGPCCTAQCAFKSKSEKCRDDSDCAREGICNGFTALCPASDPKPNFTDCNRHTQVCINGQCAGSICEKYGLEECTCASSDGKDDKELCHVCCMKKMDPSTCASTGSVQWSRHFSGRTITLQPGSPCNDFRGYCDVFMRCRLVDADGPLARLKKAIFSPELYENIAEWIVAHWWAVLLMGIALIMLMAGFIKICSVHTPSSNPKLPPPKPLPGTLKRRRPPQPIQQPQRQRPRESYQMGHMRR
ADAM17 inh = ADAM17 inhibition, QFRET primary screen | P78536 | recombinant ADAM17, EDANS/DABCYL FRET peptide cleavage | inhibition, % at 6.95 µM | 370,000 compounds, 0.83% hits | AID 720648;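 active = inhibition above the mean of compounds lying between control limits plus 3 SD, set per campaign, cut at about 8.5% in these data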;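 note: 0% = DMSO-only wells as the low control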
ADAM10 confirm = human ADAM10 inhibition, confirmation; shares compounds with ADAM10 inh; ADAM10 QFRET peptide cleavage, EDANS fluorescence; inhibition, % at 6.95 µM; 2,100 compounds, 1% hits;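 active = inhibition above about 20% chosen separately for each screening run, limit read from the data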;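 note: 0% = DMSO wells and 100% = marimastat wells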
ADAM17 counter = ADAM17 inhibition, counter-screen for ADAM10 exosite hits | 2,100 compounds, 0.5% hits | inhibition, % at 6.95 µM | ADAM17 QFRET peptide cleavage, EDANS fluorescence | shares compounds with ADAM10 inh;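 active = mean triplicate inhibition above the solvent-only control wells' mean plus 3 SD, cut at about 12% in these data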;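 note: 0% = DMSO wells and 100% = marimastat wells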
ADAM10 ctr = counter-screen for ADAM17 exosite inhibitors: inhibitors of human ADAM10. shares compounds with ADAM17 inh. inhibition, % at 6.95 µM. recombinant ADAM10, EDANS/DABCYL FRET peptide cleavage, 3 h. AID 743256. 2,900 compounds, 47% hits;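 active = mean inhibition over the triplicate runs exceeds the activity threshold set in the earlier primary screen, cut at about 20% in these data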;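 note: 0% = DMSO wells and 100% = marimastat wells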
ADAM17 confirm = human ADAM17 inhibition, confirmation | shares compounds with ADAM17 inh | recombinant ADAM17, EDANS/DABCYL QFRET peptide cleavage | inhibition, % at 6.95 µM | 2,900 compounds, 65% hits;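 active = mean inhibition across replicates above the hit cutoff set in the primary screen, cut at about 8.5% in these data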;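 note: 0% = DMSO wells and 100% = marimastat wells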
* = called active by the depositor; i = inactive; x = not tested or not shown. A selection: hits, their analogues and other compounds. The true share with any hit is near 2%.

SMILES	NPR1 activator	FAS TE block	NPR2 activator	ADAM10 inh	ADAM17 inh	ADAM10 confirm	ADAM17 counter	ADAM10 ctr	ADAM17 confirm
CCN(CC)S(=O)(=O)c1ccc(NS(=O)(=O)c2ccc(C)c(C)c2)cc1	2	0	2	-6	0	x	x	x	x
Cc1cc(C)c(NC(=O)COC(=O)CSc2ccc(Br)cc2C)c(C)c1	-3	1	-5	-8	3	x	x	x	x
O=[N+]([O-])c1cccnc1N1CCC(c2cc(-c3cccc(C(F)(F)F)c3)n[nH]2)CC1	-10	29	-8	20*	11*	15	3	48*	19*
CCN(CC)c1ccc(NC(=O)COC(=O)CSc2ccc(Br)cc2C)cc1	-4	8	-3	26*	20*	13	6	41*	23*
Cc1ccc(-c2c(NC(=O)C3CC3)nc3ncccn23)cc1	1	x	0	i	-327	x	x	x	x
NC(=O)C1=C[C@H](C2CCCCC2)C[C@H](OCc2ccc(CO)cc2)O1	3	-3	1	20*	8.9*	-2	0	-4	4
O=[N+]([O-])c1cccnc1N1CCC(c2cc(-c3ccc(Cl)cc3Cl)n[nH]2)CC1	13	25	-8	30*	11*	8	2	31*	17*
CCOC(=O)[C@]12CCCCC/C=C\1N(CCc1ccc(Cl)cc1)C(=O)[C@H]2CC(=O)N1CCC(c2ccccc2)CC1	0	x	-6	7	1	x	x	x	x
CC(=O)c1ccc(N2CCC(c3cc(-c4ccc(Cl)cc4Cl)n[nH]3)CC2)c([N+](=O)[O-])c1	0	28	-11	20*	13*	13	4	44*	21*
COC(=O)c1cc(-c2ccc3ccccc3c2)c(=O)n2c1CCC2	6	x	-5	i	-161	x	x	x	x
COc1ccc2c(c1)c(CC(=O)Nc1nnc(C3CC3)s1)c(C)n2C(=O)c1ccc(Cl)cc1	-1	-1	13	0	0	x	x	x	x
Cc1ccc(S(=O)(=O)N2CCOCC2)cc1NC(=O)COC(=O)CSc1ccc(Br)cc1C	-3	-3	-2	21*	13*	0	0	20*	11*
CN(Cc1ccccc1)C(=O)c1[nH]cnc1C(=O)Nc1ccccc1	2	1	-1	5	4	x	x	x	x
Cc1ccc2nc(-c3cccc(Br)c3)cc(C(=O)NC3=NCCS3)c2c1	2	-94	-2	3	-2	x	x	x	x
Cc1ccc(-c2nnc(SCC(=O)Nc3ccc4c(c3)OCCO4)n2-c2ccc(C)cc2)cc1	3	x	3	-5	5	x	x	x	x
N#Cc1c(-c2ccccc2)c(-c2ccccc2)nn(CC(=O)NNC(=O)Nc2ccccc2)c1=O	-4	43	-7	-24	-2	x	x	x	x
CCN(CC)S(=O)(=O)c1ccc(S(=O)(=O)Nc2ccc3c(c2)oc2ccccc23)cc1	2	40	-5	32*	14*	9	3	47*	25*
COc1ccc(OC)c(-c2csc(NC(=O)CSc3ccc([N+](=O)[O-])cc3)n2)c1	-1	38	0	23*	11*	6	2	29*	13*
Cc1cccc(NC(=O)c2nc[nH]c2C(=O)N[C@@H](C)c2ccccc2)c1	-2	14	-4	26*	10.0*	9	3	29*	15*
CCCC[C@H]1C2CC(OC(=O)NCCCC(=O)OCC)C(C2)[C@H]2CCCCN21 (some centres undefined)	5	x	3	-3	-5	x	x	x	x
Cc1cc(Nc2cccc(C(F)(F)F)c2)cc(=O)n1-c1cccc(C(F)(F)F)c1	13	x	7	-12	-4	x	x	x	x
Cc1cccc(NC(=O)c2nc[nH]c2C(=O)N(C)Cc2ccccc2)c1	-1	4	-2	21*	9.4*	2	0	10	7

Screens (PubChem)
